High-throughput results as filed in PubChem BioAssay.
A549 viability: Nrf2 qHTS screen for inhibitors: counterscreen for cytotoxicity | A549 ARE-Fluc cells, CellTiter-Fluor viability, 18-24 h | Potency, µM (top dose mostly 46 µM), without a hit: at the top dose activity change, negative = cytotoxicity, hits mostly inhibitors | 390,000 compounds, 0.16% hits; note: potency is the fitted concentration of half-maximal effect; % is set by controls: 0 for no effect and ±100 for the full control effect
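Cytotoxicity counterscreen: CellTiter-Fluor fluorescence was measured in A549 ARE_Fluc cells after 18-24 h of compound exposure in a concentration series. The subsequent BugLite luminescent read reports ARE-luciferase activity.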
Nrf2 block: Nrf2 qHTS screen for inhibitors | Potency, µM (doses to about 46 µM), for inactives: at the highest dose activity change, negative = inhibition, hits mostly inhibitors | A549 ARE-Fluc reporter, luciferase luminescence, 18-24 h | 360,000 compounds, 2.1% hits; note: potency is the fitted concentration of half-maximal effect; % is set by controls: 0 for no effect and ±100 for the full control effect; nearly all actives have a fitted effect of over 60% in size
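Reporter: ARE-Fluc in A549. Exposure: 18-24 h, 37 °C, 5% CO2, 5% FBS OPTI-MEM. Readouts: fluorescent cytotoxicity (CellTiter-Fluor), then luminescent Nrf2 signal after BugLite.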
Nrf2 ARE act: qHTS of Nrf2 Activators. AREc32 ARE-luciferase reporter (MCF7-derived line), luminescence, 24 h. Potency, µM (series often up to 46.1 µM), inactives show at the top dose activation, actives largely listed as activators. 410,000 compounds, 0.31% hits. AID 624171, 2012; note: potency is the fitted concentration of half-maximal effect; % of control where 0% means no effect; nearly all actives have a fitted effect of over 65% in size
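For detection, Steady-Glo was added and plates sat 30 min at RT; before that, AREc32_Fluc cells grown overnight in OPTI-MEM/5% FBS had been treated with 23 nL compound for 24 hr at 37 deg C.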
CCT chaperon mod: High-Throughput Screening for Modulators of Cytosolic Chaperonin Activity. activity change, % (no concentration beside the values), hits read low. AID 651819, 2012. purified chaperonin ATPase assay, HTRF ADP detection, 30 min. 360,000 compounds, 0.3% hits; in the data active = activity change below about -30%; note: % is set by controls: 0 for no effect and ±100 for the full control effect
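Nucleotide hydrolysis assay: TRiC at 20–40 nM final (set by batch activity) with 10 uM ATP, 30 min at 37 °C, in presence of 76 uM compound. Detection by competitive ADP HTRF, 30 min ambient.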
TCR act: Activators of T cell receptors: qHTS campaign. primary human leukocytes, anti-CD3, IL-2 HTRF, 48 h. Potency, µM (titrated, usually from 9.22 µM), without a hit: at the top dose activation of IL-2 secretion, usual class: activators. 330,000 tested, under 10 active; note: % of control where 0% means no effect
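TCR engagement came from a-CD3 beads alone, with compounds added to primary human leukocytes for 48 hr. Secreted IL-2 bridged europium cryptate- and d2-labelled anti-IL-2 antibodies, giving FRET emission at 665nm after 320nm excitation.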
A-T KAP1 phos: qHTS Assay for Identifying a Potential Treatment of Ataxia-Telangiectasia; F2112 A-T fibroblasts, KAP-1 phosphorylation AlphaLISA; neocarzinostatin DNA damage 30 min before lysis; Potency, µM (titrated, usually from 57.5 µM), without a hit: top-dose activation, hits mostly activators; 320,000 compounds, 0.19% hits; note: potency is the fitted concentration of half-maximal effect; % of control where 0% means no effect; nearly all actives have a fitted effect of over 45% in size
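ATM-like activity read as KAP-1 phosphorylation via AlphaLISA donor/acceptor antibody pairs after lysis and 6 hr at 25C. Cells were ATM-null patient fibroblasts (F2112, hTERT), dosed 60 min, then exposed to the DSB inducer NCS for 30 min.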
Active calls of the source: *; u = inconclusive; x = no result shown; [ ] = remark or other dose. Hits are enriched below; roughly 2.6% of the tested compounds scored in any of these assays. Unless noted, calls come from the whole dose curve; as a rule, active = well fitted curve in the direction sought with a large enough effect; inconclusive = small, poorly fitted or top-dose-only effect, or another doubt; inactive = no such curve, though single readings can be large; an effect the other way counts as inactive or inconclusive.

SMILES | A549 viability | Nrf2 block | Nrf2 ARE act | CCT chaperon mod | TCR act | A-T KAP1 phos
CC(C)OCCCNC(=O)c1ccc2c(c1)N(Cc1c(F)cccc1Cl)C(=O)c1ccccc1S2 | -12% | u | 4% | x | x | x
CN(C)CCCN(Cc1ccccc1)C(=S)Nc1ccc(OC(F)F)cc1 | 7% | -2% | 3%[9.22 µM] | -54* | 1%[46.1 µM] | 3%
CC(=O)NC1C(=O)N(CCN2CCOCC2)c2ccc(Cl)cc21 (stereo not given) | 8% | -1% | 0% | -30* | 2% | -3%
COc1cc(F)c(S(=O)(=O)N2CCN(S(=O)(=O)c3cccc(NC(C)=O)c3)CC2)c(F)c1 | 12% | -14% | x | x | x | x
COc1ccccc1N(C)S(=O)(=O)c1ccc(C(=O)Nc2cccc(Br)c2)cc1 | -9% | 16µM* | 3% | -3 | 5% | 1%
CCN(CC)C(=O)Oc1ccc2c(c1)O/C(=C\c1ccco1)C2=O | 1% | u | 21% | -1 | 1% | -9%
CCCC(=O)NC(c1ccco1)c1cc([N+](=O)[O-])c2cccnc2c1O (stereo not given) | u | u | 5% | -4 | -5% | -9%
CCc1nc2nc(C)c(NS(=O)(=O)c3ccc(C(C)(C)C)cc3)c(=O)n2[nH]1 | 0% | 12% | 0% | x | x | x
O=c1[nH]nc(Cc2ccc(-c3cccc(Cl)c3)o2)c2ccccc12 | -17% | 21µM* | 5% | 0 | -6% | 1%
CCCn1nc(C(=O)Nc2ccc3nc(N4CCOCC4)sc3c2)ccc1=O | -14% | 21µM* | 3% | -1 | -9% | -9%
CC(C)CS(=O)(=O)c1oc(-c2ccc(F)cc2)nc1S(=O)(=O)c1ccccc1 | u | 23µM* | -6% | x | x | x
Cc1nc2cccnc2n1-c1cccc(C(=O)N2CCN(c3ccc(Cl)cc3)CC2)c1 | -20% | 18µM* | -1% | x | x | x
CCOC(=O)c1c(C)[nH]c(C(=O)N2CCc3cc(OC)c(OC)cc3C2)c1C | u | 23µM* | 4% | -1 | -5% | -2%
Cc1ccc(-c2csc3ncnc(N4CCN(Cc5ccccc5)CC4)c23)cc1 | -9% | 23µM* | 0% | -1 | -5% | 10%
Cc1ccccc1N=C1SC(CC(=O)Nc2ccc3ccccc3c2)C(=O)N1Cc1ccccn1 (stereo not given) | -29% | u | 5% | -1 | 7% | x
O=C(NCc1cccnc1)/C(=C\c1ccc(-c2cccc(Cl)c2)o1)S(=O)(=O)c1ccccc1 | 21µM* | 21µM* | u | -10 | -1%[46.1 µM] | 31%
COc1ccc(NC(=O)C2CC(=O)N(Cc3ccc(C)cc3)C2)cc1S(=O)(=O)N1CCCCC1 (stereo not given) | 0% | u | 2% | 0 | 0%[46.1 µM] | -9%
Cc1cc(/C=C2/SC(=S)N(c3cccc(C(F)(F)F)c3)C2=O)c(C)n1-c1cccnc1 | u | 5.8µM* | 1% | -2 | 10% | x
CCCCN(C(C)=O)c1ccc2c(c1)C1CC2CCN1C(=O)OCc1ccccc1 (stereo not given) | -10% | 23µM* | 4% | -1 | -2% | x
CC(=O)NC(c1ccc(C)cc1)c1cc([N+](=O)[O-])c2cccnc2c1O (stereo not given) | u | 12µM* | 0% | 0 | 0% | -5%
NC(=O)C(c1ccc(Cl)cc1)c1ccc(Sc2ccc(Cl)cc2)nn1 (stereo not given) | -12% | 16µM* | 3% | 1 | 1% | x
COc1ccc(/C=N/Nc2nc3ccccc3[nH]2)cc1OC | 8% | 23% | 9% | -1 | 0% | 1%
CNc1snc(C)c1C(=O)OCC(=O)c1ccc(Cl)cc1 | 3% | u | 6% | -1 | 0% | 5%
Cc1ccc2c(C)c(C(=O)NCCN3CCCC(O)C3)oc2c1C (stereo not given) | 2% | -7% | 6% | -38* | -5% | -2%
COc1cccc(C2C=C(c3ccc(OC)cc3OC)Nc3nnnn32)c1 (stereo not given) | u | 18µM* | 3% | 0 | 3% | 6%
SMILES | A549 viability | Nrf2 block | Nrf2 ARE act | CCT chaperon mod | TCR act | A-T KAP1 phos
CC(C)(C)OC(=O)NCCCC[C@H](NC(=O)c1nc[nH]c1C(=O)NCc1ccc(CNC(=O)OC(C)(C)C)cc1)C(=O)OC(C)(C)C | 1% | u | 2% | 0 | 10% | -3%
CCN(CC)C(=O)CN(c1cc2c(cc1OC)oc1ccccc12)S(=O)(=O)c1ccccc1 | u | 16µM* | -1% | -3 | -4% | x
O=C(COC(=O)CNC(=O)c1ccccc1)Nc1cc(C(F)(F)F)ccc1Cl | -1% | 16% | x | x | x | x
COC(=O)c1ccc(Nc2cc(C)nc3ccc(C)cc23)cc1 | u | u | 10% | -39* | -6% | -2%
NC(=O)CC(NC(=O)Cc1ccc(Br)cc1)c1ccc(NC2CCCCCC2)c([N+](=O)[O-])c1 (stereo not given) | u | 23µM* | -1% | -1 | -1% | 23%
Cc1c(NC(=O)CN2C(=O)NC3(CCCC3)C2=O)c(=O)n(-c2ccccc2)n1C | -3% | 1% | 0% | -4 | x | -1%
Cc1cc(C)c(NC(=O)CN(C)CC(=O)N(C)CC(=O)Nc2c(Cl)cccc2Cl)c(C)c1 | 9% | -18% | 0% | -57* | x | -1%
O=C(CSc1nnc(Cc2ccccc2)n1Cc1ccco1)NC12CC3CC(CC(C3)C1)C2 | -15%[1.84 µM] | 26µM* | 2% | 0 | x | 5%
O=C(c1ccc(F)cc1)N1CCN2C(=O)c3ccccc3C12c1ccc(Cl)cc1 (stereo not given) | 3% | -9% | 1% | -8 | x | 1%
Cc1cc(=O)[nH]c(N/N=C/c2ccccn2)n1 | -7% | -4% | 0% | 0 | -5% | -5%
CCCc1cc(=O)oc2c3c(cc(OCC(=O)NCc4ccccn4)c12)OC(C)(C)CC3 | -2% | u | 6% | -2 | -2% | -1%
COc1ccc(C(=O)N2CCc3cc(OC)c(OC)cc3C2COc2ccc3c(C)cc(=O)oc3c2)c(OC)c1 (stereo not given) | 1% | 1%[9.27 µM] | -1% | x | x | x
COCCCn1c(-c2ccc(S(=O)(=O)N3CCOCC3)cc2)csc1=Nc1ccccc1 | 1% | 16µM* | 3% | 1 | 5% | 17%
Cc1ccc(C)c(CN2C(=O)c3ccccc3S(=O)(=O)c3ccc(C(=O)NCCc4ccc(Cl)cc4)cc32)c1 | 17% | -10% | 4% | x | x | x
CCNc1nc(NCc2ccccc2)nc(SCC(=O)Nc2ccccc2)n1 | -16% | 23µM* | 4% | -1 | 7%[46.1 µM] | 1%
Cc1[nH]n(-c2ccc([N+](=O)[O-])cc2)c(=O)c1C=NCCN1CCN(C(=O)C(C)C)CC1 | 0% | -3% | 0% | -4 | 1% | -4%
CCC(=O)NC(c1ccc(C)cc1)c1cc([N+](=O)[O-])c2cccnc2c1O (stereo not given) | -19% | 23µM* | 0% | 0 | 0%[46.1 µM] | -12%
CC1=C(C(=O)N(C)C)CC(CC(=O)NC(c2ccccc2)c2ccccc2)C(=O)N1Cc1ccccc1 (stereo not given) | x | x | 1% | -48* | x | x
O=S(=O)([N-]c1nc2ccccc2nc1-n1cc[n+](Cc2ccccc2)c1)c1ccc(Cl)cc1 | -1% | u | 2% | -2 | 1% | 20µM*
